# Experimental data: PubChem BioAssay (EPA / NIEHS)
# Inconclusive results are not listed. Active and inactive are the calls of the source. Rule for the calls, unless noted: active = hit-call score of the fitted dose curve at least 0.9, where 1 is the maximum; inactive = score below 0.9.
# Key:
# [1] = CCTE_Mundy_HCI_Cortical_Synap_Neur_Matur_NeuriteSpotCountPerNeuron: CCTE's Synaptogenesis and Neurite Maturation Assay in rat cortical cells for Neurite Spot Count per Neuron Count, Mundy Lab (AID 2284215)
# Outline: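 Rat cortical primary cultures; AraC DIV 5 to arrest glia; dosing + media change DIV 7; fixed DIV 12. Anti-MAP2/anti-synaptophysin, Hoechst nuclei; HCI puncta count per neuron, positive fitting direction vs DMSO.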
# [2] = CCTE_Mundy_HCI_Cortical_Synap_Neur_Matur_NeuriteCount: CCTE's Synaptogenesis and Neurite Maturation Assay in rat cortical cells for Neurite Count, Mundy Lab (AID 2284222);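 note: exposure from day 7 to day 12 in vitro with readout at day 12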
# Outline: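 In this multiplexed morphology readout, rat primary cortical neurons are fixed at DIV 12 following dosing at DIV 7 and stained for MAP2, synaptophysin and nuclei. High-content image analysis yields neurite count.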
# [3] = CCTE_Mundy_HCI_Cortical_Synap_Neur_Matur_CellBodySpotCount: CCTE's Synaptogenesis and Neurite Maturation Assay in rat cortical cells for Cell Body Spot Count, Mundy Lab (AID 2284223)
# Outline: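 Rat cortical neurons; AraC @ DIV 5; dose + media change DIV 7; fix DIV 12; anti-MAP2/anti-synaptophysin IF, Hoechst; HCI count of soma synaptophysin puncta/neuron; DMSO = negative control.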
# [4] = CCTE_Mundy_HCI_hNP1_Pro_ResponderAvgInten: CCTE's Proliferation Assay in human neuroprogenitor cells, Mundy Lab (AID 2284224; active = hit-call score of the fitted dose curve at least 0.9, where 1 is the maximum)
# Outline: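 Proliferation was scored as BrdU labelling intensity in human neural progenitors derived from WA09 embryonic cells, measured 26.25 hours after chemical dosing. Activity was fitted relative to DMSO.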
# [5] = UKN2_HCS_IMR90_cell_viability: Viability Assessment in the University of Konstanz (UKN) Leist Lab Neural Crest Cell Migration Assay in human induced IMR90 Pluripotent Stem Cells (UKN2) (AID 2284233);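 note: cells exposed to compound for 24 h after a 24 h migration phase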
# Outline: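 After calcein-AM/Hoechst staining, viability is quantified by high-content fluorescence imaging, relative to DMSO, in iPSC (IMR90)-derived neural crest cells. Exposure lasts 24 h, starting after a 24 h migration period on PLO/laminin/fibronectin coating.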
# [6] = CCTE_Mundy_HCI_Cortical_NOG_NeuronCount: CCTE's Neurite Outgrowth Assay in rat cortical cells for Neuron Count, Mundy Lab (AID 2284236; active = hit-call score of the fitted dose curve at least 0.9, where 1 is the maximum;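 note: neurons counted by imaging betaIII-tubulin and Hoechst stained cortical cells; cells exposed to compound for about 48 hours before fixation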)
# Outline: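 Read-out: neuron number by high-content imaging of betaIII-tubulin (Alexa Fluor-488) and Hoechst-labelled rat primary cortical cells.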
# [7] = CCTE_Mundy_HCI_Cortical_NOG_BPCount: CCTE's Neurite Outgrowth Assay in rat cortical cells for Branch Point Count, Mundy Lab (AID 2284237)
# Outline: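 Measured 50.33 h after dosing, this morphology endpoint uses rat primary cortical cultures labelled for betaIII-tubulin. Branch points are quantified by high-content imaging, with DMSO as negative control and baseline.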
# [8] = CCTE_Mundy_HCI_hNP1_Casp3_7: CCTE's Caspase-Glo 3/7 Assay in human neuroprogenitor cells for Apoptosis, Mundy Lab (AID 2284240)
# Outline: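 Apoptosis is scored by activated caspase-3/7 luminescence in WA09-derived neural progenitor cells, measured 26.5 h after chemical dosing. Values represent gain of signal relative to DMSO vehicle.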
# [9] = CCTE_Mundy_HCI_hNP1_CellTiter: CCTE's Cell Titer-Glo 2 Assay in human neuroprogenitor cells for Viability, Mundy Lab (AID 2284241; active = hit-call score of the fitted dose curve at least 0.9, where 1 is the maximum)
# Outline: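 Human neural progenitor cells (hNP1, WA09-derived) were plated on poly-L-ornithine/laminin and grown 40 to 44 hours at 37 °C, 5% CO2 before chemical addition. Twenty-four hours later, ATP was measured by CellTiter-Glo luminescence; loss of signal versus DMSO indicates reduced viability.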
# [10] = IUF_NPC2c_oligodendrocyte_migration_120hr: Leibniz Research Institute for Environmental Medicine (IUF) 120-hour Neural Progenitor Cell Migration Assay for Oligodendrocyte Migration (NPC2c) (AID 2284297)
# Outline: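 Read-out is the mean distance of O4-positive oligodendrocytes from the sphere core edge at 120 h, normalized to radial glia migration and fitted in the gain direction against DMSO. Spheres of primary human neural progenitors differentiated on laminin under continuous compound exposure.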
# [11] = IUF_NPC2a_radial_glia_migration_72hr: Leibniz Research Institute for Environmental Medicine (IUF) 72-hour Neural Progenitor Cell Migration Assay for Radial Glia Migration (NPC2a) (AID 2284299)
# Outline: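 Spheres of human primary neural progenitors migrate on poly-D-lysine/laminin under compound exposure at 37C, 5% CO2. The 72 h radial glia migration distance comes from brightfield images, measured manually.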
# [12] = IUF_NPC2b_neuronal_migration_120hr: Leibniz Research Institute for Environmental Medicine (IUF) 120-hour Neural Progenitor Cell Migration Assay for Neuron Migration (NPC2b) (AID 2284300)
# Outline: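 Read-out is mean distance from sphere edge to each TUBB3-positive neuron at 120 h, expressed relative to radial glia migration distance and to DMSO baseline. Single 0.3 mm human NPC spheres differentiated on laminin under continuous compound exposure.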
# [13] = IUF_NPC3_neuronal_differentiation_120hr: Leibniz Research Institute for Environmental Medicine (IUF) 120-hour Neuronal Differentiation Assay (NPC3) (AID 2284301)
# Outline: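 Value is percent TUBB3-positive neurons among Hoechst-stained nuclei in the migration area, scored by trained CNN after 120 h differentiation. Primary hNPC spheres on poly-D-lysine/laminin, N2 medium, continuous dosing from day 0, half-refeed day 3; DMSO reference.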
# [14] = IUF_NPC5_oligodendrocyte_differentiation_120hr: Leibniz Research Institute for Environmental Medicine (IUF) 120-hour Oligodendrocyte Differentiation Assay (NPC5) (AID 2284304; active = hit-call score of the fitted dose curve at least 0.9, where 1 is the maximum;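 note: primary human fetal neural progenitor spheres plated to migrate and differentiate; share of O4-positive cells among Hoechst nuclei found by CNN image analysis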)
# Outline: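 Oligodendrocyte differentiation was scored after 120 h as the O4-positive share of Hoechst-stained nuclei across the neurosphere migration area, using a trained convolutional neural network on high-content fluorescence images. Human fetal neural progenitor spheres were dosed from day 0, normalised to DMSO.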
# [15] = IUF_NPC4_neurite_area_120hr: Leibniz Research Institute for Environmental Medicine (IUF) 120-hour Neuronal Morphology Assay for Neurite Area (NPC4) (AID 2284305; active = hit-call score of the fitted dose curve at least 0.9, where 1 is the maximum)
# Outline: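 Neurite area (pixels, nuclei excluded) of TUBB3-positive neurons from hNPC spheres differentiating 5 days under continuous exposure at 37 C, 5% CO2. High-content imaging; loss of signal versus DMSO control across 7 concentrations.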
# [16] = IUF_NPC2-5_cytotoxicity_72hr: Cytotoxicity Assessment at 72 hours in the Leibniz Research Institute for Environmental Medicine (IUF) Neural Progenitor Cell Migration and Differentiation Assay for Cytotoxicity (NPC2-5) (AID 2284306; active = hit-call score of the fitted dose curve at least 0.9, where 1 is the maximum;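 note: LDH release into supernatant measured by resorufin fluorescence marking membrane damage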)
# Outline: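 Membrane-integrity cytotoxicity at 72 h, read as LDH-driven resorufin fluorescence in supernatant. hNPC spheres from fetal cortex differentiate on coated plates in N2 medium, 37C, 5% CO2; seven serial compound concentrations plus solvent control (DMSO ≤0.1%).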
# [17] = IUF_NPC2-5_cytotoxicity_120hr: Cytotoxicity Assessment at 120 hours in the Leibniz Research Institute for Environmental Medicine (IUF) Neural Progenitor Cell Migration and Differentiation Assay (NPC2-5) (AID 2284307; active = hit-call score of the fitted dose curve at least 0.9, where 1 is the maximum)
# Outline: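 Sphere plating starts differentiation and exposure together at day 0. Compound solution is half-replaced on day 3. At 120 h, medium supernatant is taken for an LDH membrane-integrity read based on resazurin reduction to resorufin fluorescence.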
# [18] = IUF_NPC2-5_cell_number_120hr: Cell Number Assessment at 120 hours in the Leibniz Research Institute for Environmental Medicine (IUF) Neural Progenitor Cell Migration and Differentiation Assay (NPC2-5) (AID 2284308);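 note: count of Hoechst-stained nuclei in migration zone around plated human neural progenitor spheres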
# Outline: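 hNPC spheres, one per well, PDL/laminin, N2 medium, 37C, 5% CO2. Dosing day 0 → half-medium change with fresh compound day 3 → fix 120 h. Readout: Hoechst+ nuclei count, migration area; 7 concentrations plus solvent control.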
# [19] = IUF_NPC2-5_viability_120hr: Viability Assessment at 120 hours in the Leibniz Research Institute for Environmental Medicine (IUF) Neural Progenitor Cell Migration and Differentiation Assay (NPC2-5) (AID 2284312)
# Outline: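 Alamar blue resorufin fluorescence read after 5 days of differentiation, with compound present from day 0 and replenished at day 3. Primary hNPC spheres on laminin-coated plates, 37C; seven concentrations plus solvent control, fitted against DMSO.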
# [20] = IUF_NPC1_cytotoxicity_72hr: Cytotoxicity Assessment at 72 hours in the Leibniz Research Institute for Environmental Medicine (IUF) Neural Progenitor Cell Proliferation Assay (NPC1) (AID 2284332; active = hit-call score of the fitted dose curve at least 0.9, where 1 is the maximum;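 note: rising LDH signal means more cytotoxicity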)
# Outline: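 Readout is fluorescence from LDH-dependent resazurin conversion, sampled from culture medium after compound contact lasting 72 h. Each well holds one 0.25-0.35 mm human progenitor sphere kept at 37C, 5% CO2 with EGF and FGF.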
# [21] = CCTE_Mundy_HCI_iCellGluta_NOG_NeuronCount: CCTE's Neurite Outgrowth Assay in iCellGluta cells for Neuron Count, Mundy Lab (AID 2284340; active = hit-call score of the fitted dose curve at least 0.9, where 1 is the maximum;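 note: cells fixed about 48 h after compound addition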)
# Outline: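 Neuron count read by automated high-content imaging of Hoechst 33342 and betaIII-tubulin/Alexa Fluor-488 labelling in human iPSC glutamatergic neurons. Activity fitted relative to DMSO.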
# [22] = CCTE_Mundy_HCI_iCellGluta_NOG_NeuriteCount: CCTE's Neurite Outgrowth Assay in iCellGluta cells for Neurite Count, Mundy Lab (AID 2284342; active = hit-call score of the fitted dose curve at least 0.9, where 1 is the maximum;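 note: chemical exposure about 48 hours starting 2 hours after plating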)
structure (smiles),measurement,setting,value
CCCCCC(C)(CC)C(=O)NC (configuration not stated),outcome,[1],inactive
same,outcome,[2],inactive
same,outcome,[3],inactive
same,outcome,[4],inactive
same,outcome,[5],inactive
same,outcome,[6],inactive
same,outcome,[7],inactive
same,outcome,[8],inactive
same,outcome,[9],inactive
same,outcome,[10],inactive
same,AC50,[11],1.02 µM (active)
same,outcome,[12],inactive
same,outcome,[13],inactive
same,outcome,[14],inactive
same,outcome,[15],inactive
same,outcome,[16],inactive
same,outcome,[17],inactive
same,outcome,[18],inactive
same,outcome,[19],inactive
same,outcome,[20],inactive
same,outcome,[21],inactive
same,outcome,[22],inactive
